The panel holds about 83,000 compounds, 20% with a hit somewhere; the sample as a whole holds those more often.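 Method: cells in 96-well plates; compound added at one concentration; 48 h incubation; percent growth measured; values under 10 scored active.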 Unmarked numbers belong to inactive results. The source made the active and inactive calls.
tested on: MOLT-4 leukemia; experiment: NCI-60 one-dose screen, 48 h (100 = growth as untreated, 0 = no growth, -100 = all killed); conditions: 10 µM

Row | SMILES | growth
1 | COc1cccc(O)c1O | 64.8%
2 | CC(=O)/C(Cc1ccccc1)=N/O | 85%
3 | C=CCNC(=O)c1ccc(OC)cc1 | 102%
4 | C/C(=N/NC(N)=O)c1ccco1 | 89.9%
5 | COCCOC(=O)c1ccc(C(C)C)cc1 | 88.2%
6 | C[N+](C)=c1ccc2nc3c(cc(Nc4ccccc4)c4ccccc43)oc-2c1 | 38%
7 | Cc1cccc(CO)c1 | 106%
8 | Nc1nc(N)c(N=Nc2ccc(C(=O)O)cc2)c(N)n1 | 102%
9 | COCCOCCCl | 117%
10 | Nc1ncnc2[nH]ncc12 | 25.9%
11 | O=[N+]([O-])c1ccc(-c2ncc(-c3ccc(Br)cc3)o2)cc1 | 97.6%
12 | CCOC(=O)CSc1c([N+](=O)[O-])ncn1C | 94.8%
13 | CC(C)(O)C#CC#CC(C)(C)O | 90.7%
14 | COc1cc(C2NC(=O)C(C#N)=C(Nc3cccc(C)c3)S2)ccc1O (stereo unspecified) | 93%
15 | CCOC(=O)Nc1nn[nH]n1 | 98.4%
16 | O=C(NN=C1CCCCC1)C(=O)NN=C1CCCCC1 | 90.9%
17 | O=C(CCl)Nc1ccc2c(c1)C(=O)c1ccc(NC(=O)CCl)cc1C2=O | -31.8% (active)
18 | CCCCOC(=O)c1ccc(C(C)C)cc1 | 83.3%
19 | N#CCCN(CCCN1CCOCC1)CN1C(=O)c2ccccc2C1=O | 90.9%
20 | Cc1ccccc1N=C(c1ccccc1)C1C(=O)c2ccccc2C1=O | 56.4%
21 | O=c1[nH]cc(Cl)cc1O | 92.1%
